Reference: ChEMBL document CHEMBL3988442, “University of Dundee, Small-Polar-MMV Screening Library” (2021)
About 13,000 (27%) of roughly 48,000 compounds showed an effect of 50% or more. Some of the results follow.

tested on: Wolbachia pipientis; test: Anti-Wolbachia Cell-Based Screen; type: functional; design: scale not given: in the data most compounds retested in dose-response had high values; conditions: 5 µM

Row | Compound | Percent Effect
1 | CC(C)(C)c1cc(NC(=O)C2COCCO2)n(-c2ccccn2)n1 (stereo unspecified) | -13.16%
2 | CCC(=O)N1CCN(C(=O)Nc2cccc(C#N)c2)[C@H]2CS(=O)(=O)C[C@H]21 | -1.601%
3 | Cc1cc(CN(C)c2nc(-c3ccco3)nc3c2CCN(C)CC3)on1 | 70.19%
4 | O=C(c1ccccn1)N1CCCN(Cc2nnc(C3CC3)o2)CC1 | -3.394%
5 | CC1(C)CC(N(Cc2cccnc2)Cc2cccc(F)c2)CC(C)(C)N1.O=C(O)CC(O)(CC(=O)O)C(=O)O | 152.9%
6 | CNC(=O)C1(CCCc2ccncc2)CCCCN1.Cl (stereo unspecified) | 104.3%
7 | CC(=O)Nc1ccc(OCc2noc(C(=O)N3CCCCC3)n2)cc1 | 122.5%
8 | Cn1ccnc1CN1CCC(F)(F)C2(CCN(c3cnccn3)C2)C1.O=C(O)C(F)(F)F (stereo unspecified) | 108.4%
9 | Cc1cc(C(=O)NC2(C#N)CCCC2)c(C)n1-c1cccnc1 | -8.526%
10 | O=C1COC[C@H]([C@H](O)c2ccc(NC(=O)c3cccnc3)cc2)N1 | -8.221%
11 | Cc1noc(OCCOc2ccc(C#N)cc2)n1 | 1.206%
12 | CNc1cccc(C2CCCN(C(=O)c3cnccn3)C2)n1 (stereo unspecified) | 101.6%
13 | Cc1cc(CN(C)Cc2ncc(-c3cccs3)o2)no1 | -12.35%
14 | CN(C)S(=O)(=O)N1CC[C@]2(C[C@H](OCc3ccncc3)CO2)C1.O=C(O)C(F)(F)F | 20.75%
15 | CCc1nccc(CN2CCC(CNC(=O)[C@H]3CC[C@H](C)CC3)C2)n1 (stereo partly specified) | -6.322%
16 | OCC1(CC2CC2)CCCN(Cc2ccc(C(F)(F)F)nc2)C1 (stereo unspecified) | -8.11%
17 | CN1CC(Oc2ccccc2)=NC(SCC(=O)Nc2ccccc2Cl)=N1 | 15.6%
18 | Cc1nn(C)c(C)c1C1CCCN1C(=O)c1ccc(NC2CC2)nc1 (stereo unspecified) | -8.845%
19 | Cc1ccc2nc(CN3CCN(C4CCCCC4)C(=O)C3)cc(O)c2c1 | -5.19%

Row | Compound | Percent Effect
20 | CCc1cc(CNC(=O)N2Cc3ccccc3N(C)CC2C)on1 (stereo unspecified) | 12.48%
21 | CCC(=O)NCC(CC)Oc1cccc(F)c1 (stereo unspecified) | -9.029%
22 | O=C(COc1ccccc1)NS(=O)(=O)Cc1ccccc1 | 9%
23 | CS(=O)(=O)N1CCOC2(CCCN(c3cnccn3)C2)C1.O=C(O)C(F)(F)F (stereo unspecified) | -3.383%
24 | c1cc(C2CCN(Cc3ccc4c(c3)OCO4)CC2)ccn1 | 106.9%
25 | CC(c1cccc(S(N)(=O)=O)c1)N(C)CCOC(C)(C)C (stereo unspecified) | 105.4%
26 | Cc1cccc(S(=O)(=O)N2C[C@@H]3C[C@@H](c4nnc(C)[nH]4)O[C@@H]3C2)c1 | 102.4%
27 | O=C(c1cccc(Cl)c1)C1CCCN(c2nnc(C3CCC3)o2)C1 (stereo unspecified) | -5.901%
28 | CC(C)(C)OC(=O)N1CC(=O)N(Cc2ccco2)CC(O)C1 (stereo unspecified) | 112.7%
29 | CC(=O)N1CCCC2(CCN(c3nncs3)C2)C1 (stereo unspecified) | -12.49%
30 | CN(Cc1ccsc1)c1nc(-c2ccccn2)nc2c1CCNCC2 | 9.446%
31 | O=C(NCCC(=O)N1CCCCCC1)c1c(O)cc(F)cc1F | 4.152%
32 | Cc1cccc(C(=O)N2C[C@@H]3[C@H](CC(=O)Nc4cccnc4)[C@@H]3C2)n1.O=C(O)C(F)(F)F.O=C(O)C(F)(F)F | -1.772%
33 | CC(=O)c1cc(CC(=O)N2CCN(S(=O)(=O)c3ccccc3)CC2)cs1 | -20.85%
34 | COc1cccc(C(CO)NC(=O)Cc2ccc(F)c(Br)c2)c1 (stereo unspecified) | 1.843%
35 | CSCC(=O)N1CCC(c2nccn2Cc2cscn2)CC1 | -14.72%
36 | N#Cc1cn(C2CC2)c(=O)n(Cc2ncc(-c3cccs3)o2)c1=O | 18.42%
37 | Cc1ncsc1-c1ccn(CC(=O)Nc2cnn(C)n2)n1 | -5.489%
38 | CCc1cccc(OCC(=O)N2CCCC(n3cncn3)C2)c1 (stereo unspecified) | 9.617%

Row | Compound | Percent Effect
39 | Oc1ccc(-c2c(-c3ccccc3)ncn2C[C@H]2CCCN2)cc1 | -6.352%
40 | Cc1cc(N2CCOCC2)ccc1NC(C)c1nc(C(C)C)no1 (stereo unspecified) | 89%
41 | Cc1nc(C(C)NC(=O)NCc2nccn2CC(C)C)cs1 (stereo unspecified) | -2.713%
42 | Cc1nc(-c2cccc(N3CCC(NC4CCOCC4)CC3)c2)cs1 | -8.689%
43 | CSc1ccc(CNC(=O)NCC(O)c2cccc(F)c2)cc1 (stereo unspecified) | 106.1%
44 | COc1ccnc(N2CCN(C(=O)Cc3ccc(C)s3)CC2)n1 | 0.2283%
45 | CC1CN(Cc2cnn(C)c2)CCN1c1ccc2nncn2n1 (stereo unspecified) | 114.2%
46 | COc1cc(NCC(=O)NC(C)(C#N)C(C)C)cc(OC)c1OC (stereo unspecified) | -11.73%
47 | CNCCCNc1nc(C2CCCC2)nc2c1cnn2C | -5.607%
48 | Cc1cc(C(=O)NC2CCCCNC2=O)c(=O)[nH]c1C (stereo unspecified) | -5.405%
49 | Cc1c(C2CCOC(C)(C)C2)nc(N)c(C#N)c1-c1ccc(O)cc1 (stereo unspecified) | 105.2%
50 | Cc1cccc(NCc2nn(C)c(=O)[nH]2)c1 | -1.788%
51 | CN(Cc1ccncc1)CC(c1cccs1)N1CCOCC1 (stereo unspecified) | -0.8027%
52 | Cn1cnnc1CNC(=O)Nc1ccc(OC2CCC2)c(F)c1 | 19.99%
53 | O=C(NCCc1ccccc1)NCCN1CCC(c2cccs2)CC1 | 129.5%
54 | O=C(NS(=O)(=O)c1cccc(C(F)(F)F)c1)c1cnsn1 | 1.908%
55 | Cc1ccc(CS(=O)(=O)Cc2nc(N)nc(N(C)C)n2)cc1 | 10.59%
56 | CC(c1ccon1)N(C)C(=O)C1CCN(C2CCCCC2)CC1 (stereo unspecified) | -1.584%
